Measurements reported in PubChem BioAssay (Tox21).
Records with an inconclusive call do not appear. Entries that show only a call come without a potency. Calls of active or inactive are those of the source. The call rests on the fitted dose curve; in most records, active means well fitted curve in the direction sought with a large enough effect in the repeat runs; inconclusive means weak or mixed curves; inactive means no such curve, though single readings can be large; an effect the other way counts as inactive or inconclusive.

tested on: not listed separately; assay: qHTS assay to identify aromatase inhibitors - cell viability counter screen (AID 743084); conditions: MCF-7 aro ERE viability, CellTiter-Fluor, 24 h; series mostly up to 70.3 µM;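 further: cells stimulated with testosterone during compound exposure; nearly all actives have a fitted effect of over 55% in size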
Potency means the concentration at half of the fitted maximal effect.

SMILES | Potency
O=C(NC(=O)c1ccccc1Cl)Nc1ccc(OC(F)(F)F)cc1 | inactive
Cc1ccccc1OP(=O)(Oc1ccccc1C)Oc1ccccc1C | inactive
C[N+]1(C)[C@@H]2CC[C@H]1CC(OC(=O)C(CO)c1ccccc1)C2 (stereo partly drawn) | inactive
CN1CCc2cc(Cl)c(O)cc2[C@H]2c3ccccc3CC[C@@H]21 | inactive
O.O.O.O=C([O-])[C@H]([O-])[C@@H]([O-])C(=O)[O-].O=C([O-])[C@H]([O-])[C@@H]([O-])C(=O)[O-].[K+].[K+].[Sb+3].[Sb+3] | inactive
C=CCBr | inactive
C=CC(=C)C | inactive
CCC1COC(Cn2cncn2)(c2ccc(Cl)cc2Cl)O1 (stereo not drawn) | inactive
CC(C)=CCN1CC[C@@]2(C)c3cc(O)ccc3C[C@@H]1[C@@H]2C | inactive
CCOP(=O)(Sc1ccccc1)Sc1ccccc1 | inactive
CCC[CH2][Sn]([CH2]CCC)([CH2]CCC)[O][Sn]([CH2]CCC)([CH2]CCC)[CH2]CCC | 2.12 µM (active)
COCCC#N | inactive
Brc1ccc(Oc2ccc(Br)cc2Br)c(Br)c1 | inactive
CCN(CC)CCN1C(=O)CN=C(c2ccccc2F)c2cc(Cl)ccc21 | inactive
C=CCOC(=O)c1ccccc1N | inactive
Oc1ccc([C@H]2CNCc3c2ccc(O)c3O)cc1O | inactive
c1ccc2nc(N3CCNCC3)ccc2c1 | inactive
N#Cc1c[nH]cc1-c1cccc2c1OC(F)(F)O2 | inactive
O=[N+]([O-])c1ccccc1-c1ccccc1 | inactive
Nc1nc(N)nc(Cl)n1 | inactive

SMILES | Potency
Oc1ccc2[nH]cc(CCCCN3CC=C(c4ccccc4)CC3)c2c1 | inactive
Nc1ccc(N=Nc2ccccc2)cc1 | 24.3 µM (active)
CCCCN(CCCC)C(=S)[S-].CCCCN(CCCC)C(=S)[S-].[Ni+2] | inactive
CNC(=O)O/N=C(\C)C(C)S(C)(=O)=O (stereo not drawn) | inactive
COP(=S)(NC(C)C)Oc1ccc(C)cc1[N+](=O)[O-] (stereo not drawn) | inactive
OCC(Br)CBr (stereo not drawn) | inactive
CC(C)N(C(=O)SC/C(Cl)=C/Cl)C(C)C | inactive
COc1ccc2c(c1OC)C(=O)O[C@@H]2[C@H]1c2cc3c(cc2CCN1C)OCO3 | 2.15 µM (active)
ClSC(Cl)(Cl)Cl | inactive
CCN(CC)C(=O)N[C@@H]1C=C2c3cccc4[nH]cc(c34)C[C@@H]2N(C)C1 | inactive
CCCCCON=O | inactive
O=C(N[C@H]1N=C(c2ccccc2F)c2cccc3c2N(CC3)C1=O)c1cc2ccccc2[nH]1 | inactive
[O-][Cl+3]([O-])([O-])O | inactive
CCC1(CC)C(=O)N=C(O)NC1=O | inactive
O=c1c2ccccc2c(=O)c2c1cc(Cl)c1[nH]c3c([nH]c12)c(Cl)cc1c(=O)c2ccccc2c(=O)c13 | inactive
CNC(C)(C)Cc1ccccc1 | inactive
O=P(Cl)(Cl)Cl | inactive
c1cc[n+]2c(c1)-c1cccc[n+]1CC2 | inactive
CN1[C@@H]2CC[C@H]1CC(O)C2 (stereo partly drawn) | inactive

biological target: Aryl hydrocarbon receptor (Homo sapiens) (UniProt P35869); assay: qHTS assay to identify small molecule that activate the aryl hydrocarbon receptor (AhR) signaling pathway (AID 743085); conditions: HepG2 AhR-luc (HG2L7.5c1), luciferase, 24 h; series mostly up to 70.3 µM; further: nearly all actives have a fitted effect of over 15% in size
How it was run: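 Steps: seed HepG2-AhR-luc cells; allow 5 h at 37C; pin-transfer test compound or vehicle; incubate 24 h at 37C; add viability dye (30 min, 37C) and read fluorescence; add luciferase substrate (30 min, RT) and read luminescence.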

Sequence of Aryl hydrocarbon receptor (Homo sapiens) (P35869 whole entry, looked up): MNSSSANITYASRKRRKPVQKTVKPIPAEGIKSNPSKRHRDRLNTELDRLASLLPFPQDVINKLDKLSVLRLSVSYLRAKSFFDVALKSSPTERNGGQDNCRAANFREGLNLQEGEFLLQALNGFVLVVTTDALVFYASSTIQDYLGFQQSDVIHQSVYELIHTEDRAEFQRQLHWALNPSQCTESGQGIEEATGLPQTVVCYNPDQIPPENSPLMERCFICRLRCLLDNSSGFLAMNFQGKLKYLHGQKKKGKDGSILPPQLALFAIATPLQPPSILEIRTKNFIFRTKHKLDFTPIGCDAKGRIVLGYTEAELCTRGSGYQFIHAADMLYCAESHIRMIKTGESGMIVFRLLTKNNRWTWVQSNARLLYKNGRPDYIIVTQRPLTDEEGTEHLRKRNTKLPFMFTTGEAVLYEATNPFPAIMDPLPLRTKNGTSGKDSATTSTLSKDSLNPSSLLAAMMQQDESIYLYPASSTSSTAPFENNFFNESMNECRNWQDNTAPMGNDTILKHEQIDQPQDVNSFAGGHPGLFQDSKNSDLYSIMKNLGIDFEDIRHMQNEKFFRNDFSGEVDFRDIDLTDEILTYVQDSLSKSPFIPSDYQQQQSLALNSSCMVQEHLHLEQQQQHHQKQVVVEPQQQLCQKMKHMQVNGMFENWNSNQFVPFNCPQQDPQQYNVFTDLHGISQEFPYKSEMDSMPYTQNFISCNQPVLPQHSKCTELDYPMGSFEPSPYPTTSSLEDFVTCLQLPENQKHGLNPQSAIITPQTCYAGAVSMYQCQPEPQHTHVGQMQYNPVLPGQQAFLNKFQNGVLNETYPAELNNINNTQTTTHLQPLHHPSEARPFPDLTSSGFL

SMILES | Potency
CN1CCc2cc(Cl)c(O)cc2[C@H]2c3ccccc3CC[C@@H]21 | inactive
O.O.O.O=C([O-])[C@H]([O-])[C@@H]([O-])C(=O)[O-].O=C([O-])[C@H]([O-])[C@@H]([O-])C(=O)[O-].[K+].[K+].[Sb+3].[Sb+3] | inactive
c1ccc2nc(N3CCNCC3)ccc2c1 | inactive
Oc1ccc2[nH]cc(CCCCN3CC=C(c4ccccc4)CC3)c2c1 | inactive
Nc1ccc(N=Nc2ccccc2)cc1 | 26.5 µM (active)
COc1ccc2c(c1OC)C(=O)O[C@@H]2[C@H]1c2cc3c(cc2CCN1C)OCO3 | inactive
O=C(N[C@H]1N=C(c2ccccc2F)c2cccc3c2N(CC3)C1=O)c1cc2ccccc2[nH]1 | 5.31 µM (active)

tested on: not listed separately; assay: qHTS assay to identify small molecule that activate the aryl hydrocarbon receptor (AhR) signaling pathway - cell viability counter screen (AID 743086); conditions: HepG2-AhR-luc viability, CellTiter-Fluor, 24 h; series mostly up to 70.3 µM; further: nearly all actives have a fitted effect of over 45% in size
How it was run: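 HepG2-AhR-luc (HG2L7.5c1) cells, 4000/well, were preincubated 5 h at 37C, exposed to compound in qHTS format for 24 hr at 37C, then given CellTiter-Fluor for 30 min; viability was read as fluorescence in the reporter wells.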

SMILES | Potency
O=C(NC(=O)c1ccccc1Cl)Nc1ccc(OC(F)(F)F)cc1 | inactive
Cc1ccccc1OP(=O)(Oc1ccccc1C)Oc1ccccc1C | inactive
C[N+]1(C)[C@@H]2CC[C@H]1CC(OC(=O)C(CO)c1ccccc1)C2 (stereo partly drawn) | inactive
C=CCBr | inactive
C=CC(=C)C | inactive
CCC1COC(Cn2cncn2)(c2ccc(Cl)cc2Cl)O1 (stereo not drawn) | inactive
CC(C)=CCN1CC[C@@]2(C)c3cc(O)ccc3C[C@@H]1[C@@H]2C | inactive
CCOP(=O)(Sc1ccccc1)Sc1ccccc1 | inactive
CCC[CH2][Sn]([CH2]CCC)([CH2]CCC)[O][Sn]([CH2]CCC)([CH2]CCC)[CH2]CCC | 2.67 µM (active)
COCCC#N | inactive
Brc1ccc(Oc2ccc(Br)cc2Br)c(Br)c1 | inactive
CCN(CC)CCN1C(=O)CN=C(c2ccccc2F)c2cc(Cl)ccc21 | inactive
C=CCOC(=O)c1ccccc1N | inactive
Oc1ccc([C@H]2CNCc3c2ccc(O)c3O)cc1O | inactive
N#Cc1c[nH]cc1-c1cccc2c1OC(F)(F)O2 | inactive
O=[N+]([O-])c1ccccc1-c1ccccc1 | inactive

SMILES | Potency
Nc1nc(N)nc(Cl)n1 | inactive
CCCCN(CCCC)C(=S)[S-].CCCCN(CCCC)C(=S)[S-].[Ni+2] | inactive
CNC(=O)O/N=C(\C)C(C)S(C)(=O)=O (stereo not drawn) | inactive
COP(=S)(NC(C)C)Oc1ccc(C)cc1[N+](=O)[O-] (stereo not drawn) | inactive
OCC(Br)CBr (stereo not drawn) | inactive
CC(C)N(C(=O)SC/C(Cl)=C/Cl)C(C)C | inactive
ClSC(Cl)(Cl)Cl | inactive
CCN(CC)C(=O)N[C@@H]1C=C2c3cccc4[nH]cc(c34)C[C@@H]2N(C)C1 | inactive
CCCCCON=O | inactive
[O-][Cl+3]([O-])([O-])O | inactive
CCC1(CC)C(=O)N=C(O)NC1=O | inactive
O=c1c2ccccc2c(=O)c2c1cc(Cl)c1[nH]c3c([nH]c12)c(Cl)cc1c(=O)c2ccccc2c(=O)c13 | inactive
CNC(C)(C)Cc1ccccc1 | inactive
O=P(Cl)(Cl)Cl | inactive
c1cc[n+]2c(c1)-c1cccc[n+]1CC2 | inactive
CN1[C@@H]2CC[C@H]1CC(O)C2 (stereo partly drawn) | inactive
